This note sets out measurements from PubChem BioAssay (Tox21).

Unmarked numbers belong to inactive results. Results filed as inconclusive are left out. The source made the active and inactive calls. Unless noted, the call rests on the fitted dose curve.

Assay [1] in a line: Nuclear factor erythroid 2-related factor 2/antioxidant responsive element (Nrf2/ARE) small molecule agonists: qHTS cell viability counter screen in human keratinocytes (AID 1919968; active means well fitted curve in the direction sought with a large enough effect in the repeat runs; an effect the other way counts as inactive or inconclusive; further: nearly all actives have a fitted effect of over 55% in size; further: potency means the concentration at half of the fitted maximal effect). Summed up: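 CellTiter-Fluor fluorescence, read 1 h after reagent, gave viability in the same wells as the ARE-luciferase assay. KeratinoSens cells (1,500/well) had 23 h compound exposure at 37 C/5% CO2 following 5 h plating.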

Assay [2] is described as follows: Nuclear factor erythroid 2-related factor 2/antioxidant responsive element (Nrf2/ARE) small molecule agonists: luciferase reporter gene qHTS assay in human keratinocytes (AID 1919969; further: nearly all actives have a fitted effect of over 35% in size; further: potency means the concentration at half of the fitted maximal effect). (Reporter assays use an easily measured gene product as a stand-in for the process of interest.)
The target in assay [3] is KiSS-1 receptor (Homo sapiens) (UniProt Q969F8). In words: Human kisspeptin (KISS1R) small molecule agonists, calcium flux assay in KISS1R-HEK293 cells (AID 1920064; active means well fitted curve in the direction sought with a large enough effect in the repeat runs; an effect the other way counts as inactive or inconclusive). In short, it runs like this: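 Agonist mode: intracellular calcium rise tracked at 1 s intervals over 3 min (480/540 nm) immediately after compound addition to dye-loaded KISS1R-HEK293 stable cells. Each compound tested at 15 concentrations in triplicate.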

Assay [4] can be described thus: G protein-coupled receptor (GPCR) small molecule agonists, calcium flux assay: HEK293 wild type cell line counter screen (AID 1920065). In short, it runs like this: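 Calcium flux counter screen: compound added in agonist mode at 15 concentrations in triplicate to dye-loaded parental HEK293 cells. Fluorescence (480/540) read kinetically for 3 min; ATP served as positive control.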
Background: Calcium flux is commonly read through the fluorescence of an indicator in the cells.

Assay [5] can be described thus: p53 small molecule agonists, cell-based qHTS assay with human liver microsomes (AID 1963577).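 Further: p53 response element beta-lactamase reporter cells with liver microsomes plus NADPH.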 Summed up:
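Reporter activation was measured by LiveBLAzer fluorescence intensity in p53RE-bla cells, which had been exposed to compounds for 16 h at 37 C alongside 0.5 mg/mL human liver microsomes and 0.5 mg/mL NADPH (final concentrations).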
For orientation: In qHTS, concentration-response curves come from the screen itself.

Assay [6] is described as follows: p53 small molecule agonists, cell-based qHTS assay with rat liver microsomes (AID 1963578). In short, it runs like this:
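Compound in DMSO added to p53RE-bla cells 5 h post-plating; rat microsomes/NADPH 0.5 mg/mL final; 16 h, 37 C; LiveBLAzer 2 h RT.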

The nature of assay [7]: p53 small molecule agonists, cell-based qHTS assay with human liver microsomes: qHTS cell viability counter screen (AID 1963579). Further: nearly all actives have a fitted effect of over 45% in size. Further: potency means the concentration at half of the fitted maximal effect. Summed up:
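HLM-supplemented (0.5 mg/mL final) and NADPH-supplemented (0.5 mg/mL final) p53RE-bla cultures, 4,000 cells per well, were dosed with compounds in DMSO for 16 h at 37 C; luminescent ATP detection (CellTiter-Glo, 30 min, room temperature) quantified surviving cells.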

Assay [8] can be described thus: p53 small molecule agonists, cell-based qHTS assay with rat liver microsomes: qHTS cell viability counter screen (AID 1963580). Further: nearly all actives have a fitted effect of over 45% in size. Further: potency means the concentration at half of the fitted maximal effect. In short, it runs like this: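 Cytotoxicity counter screen: intracellular ATP measured by CellTiter-Glo luminescence in the same wells as the beta-lactamase reporter read, on HCT-116 p53RE-bla cells exposed 16 h at 37 C to compounds with rat liver microsomes and NADPH, each 0.5 mg/mL final.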

Assay [9] is described as follows: p53 small molecule agonists, cell-based qHTS assay: qHTS cell viability counter screen (AID 1963581). Further: nearly all actives have a fitted effect of over 45% in size. Further: potency means the concentration at half of the fitted maximal effect. In short, it runs like this: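 Counter screen read by CellTiter-Glo luminescence (ATP content, 30 min at room temperature), run in the same wells as the beta-lactamase reporter read. HCT-116 p53RE-bla cells saw compounds for 16 h at 37 C.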
Assay [10] in a line: p53 small molecule agonists, cell-based qHTS assay (AID 1963582; active means well fitted activation curve with a large enough effect in the signal ratio in the repeat runs, not every such curve was filed as active; the % refers to the signal ratio). Summed up:
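Read-out is beta-lactamase FRET fluorescence after 2 h at room temperature with LiveBLAzer B/G substrate. p53 response element-bla cells were treated 16 h at 37 C with compounds in DMSO, added 5 h after seeding.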

The target of assay [11] is 5-hydroxytryptamine receptor 2A (Homo sapiens) (UniProt P28223). The experiment in a line: 5-hydroxytryptamine receptor 2A (HTR2A) small molecule agonists, cell-based qHTS assay (AID 1963587). Further: nearly all actives have a fitted effect of over 30% in size. Further: potency means the concentration at half of the fitted maximal effect. In short, it runs like this: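 CHO cells stably expressing human HTR2A, plated 18 h, loaded with calcium dye 1 h at 37 C. Agonist mode: compounds added and intracellular calcium fluorescence recorded kinetically for 2 min at 1 sec intervals.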

Assay [12] concerns the target Muscarinic acetylcholine receptor M1 (Homo sapiens) (UniProt P11229). The experiment in a line: Cholinergic receptor muscarinic 1 (CHRM1) small molecule agonists, cell-based qHTS assay (AID 1963589). Further: nearly all actives have a fitted effect of over 35% in size. In short, it runs like this:
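Agonist-mode calcium-flux screen: compounds at 15 concentrations, three independent runs, were pin-transferred onto dye-loaded human CHRM1-CHO cells. Fluorescence was then recorded kinetically every second over minutes.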

A short description of assay [13]: cAMP Responsive Elements (CRE) small molecule antagonists, cell-based qHTS assay (AID 1963591; active means well fitted inhibition curve with a large enough effect in the signal ratio in the repeat runs, not every such curve was filed as active; the % refers to the signal ratio; further: potency means the concentration at half of the fitted maximal effect). Summed up:
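Antagonist mode: compounds are added alongside the adenylyl cyclase activator NKH477 (0.25 uM final) to CRE-bla HEK293T cells for 3 h. LiveBLAzer FRET substrate, 2 h at room temperature, reports bla expression.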

For assay [14], the target named is Beta-2 adrenergic receptor (Homo sapiens) (UniProt P07550). In words: Adrenergic beta2 receptor (ADRB2) small molecule agonists, cell-based qHTS assay (AID 1963593).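 Further: CHO cells stably overexpressing human ADRB2.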 In short, it runs like this: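 CHO cells stably over-expressing ADRB2 were plated overnight at 37C, then dosed with compounds plus a stimulation mix containing 100uM IBMX and 25uM Ro-20-1724 for 0.5hr at room temperature. cAMP was measured by HTRF competition, 1hr.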

In assay [15] the target is D(2) dopamine receptor (Homo sapiens) (UniProt P14416). The experiment in a line: Dopamine D2 receptor (DRD2) small molecule agonists, cell-based qHTS assay (AID 1963594). Further: nearly all actives have a fitted effect of over 35% in size. Summed up:
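HEK293 cells stably expressing human DRD2, pre-treated with PDE inhibitor Ro20-1724 (0.1 mM final) and compound 10 min at room temperature, then stimulated with NKH477 (200nM […]) for 30 min. cAMP read by HTRF (665/620 nm).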

The target is the same in assay [16]. The experiment in a line: Dopamine D2 receptor (DRD2) small molecule antagonists, cell-based qHTS assay (AID 1963595; active means well fitted inhibition curve with a large enough effect in the signal ratio in the repeat runs, with a control signal flat; the % refers to the signal ratio; further: potency means the concentration at half of the fitted maximal effect). Summed up: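 Antagonist mode in DRD2-HEK293 cells: after compound addition with 0.1 mM Ro20-1724, cells received quinpirole (12 nM) and NKH477 (200 nM) for 30 min at room temperature; HTRF cAMP read after 1 h detection.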
For assay [17], the target named is 5-hydroxytryptamine receptor 2A (Homo sapiens) (UniProt P28223). In words: 5-hydroxytryptamine receptor 2A (HTR2A) small molecule antagonists, cell-based qHTS assay (AID 1963586). Further: nearly all actives have a fitted effect of over 45% in size. Further: potency means the concentration at half of the fitted maximal effect. In short, it runs like this:
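CHO cells stably expressing human HTR2A were plated for 18 h at 37 C, then loaded with calcium dye for 1 h. Compounds were preincubated 5 min at room temperature before DOI (4 nM solution) was added. Kinetic fluorescence was read for 3 min.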

Assay [18] addresses Muscarinic acetylcholine receptor M1 (Homo sapiens) (UniProt P11229). In words: Cholinergic receptor muscarinic 1 (CHRM1) small molecule antagonists, cell-based qHTS assay (AID 1963588). Further: nearly all actives have a fitted effect of over 40% in size. Further: potency means the concentration at half of the fitted maximal effect. In short, it runs like this:
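Compounds were tested at 15 concentrations in three independent runs. Dye-loaded CHRM1-CHO cells were exposed 5 min at room temperature before stimulation by acetylcholine added at 50nM. Intracellular calcium was read kinetically on FDSS for 3 min.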

Assay [19] can be described thus: cAMP Responsive Elements (CRE) small molecule agonists, cell-based qHTS assay (AID 1963590). Summed up:
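Agonist mode: compound added to CRE-bla HEK 293T cells (2,000/well, 18 h after plating) for 3 h at 37 C/5% CO2. Reporter activity detected via FRET beta-lactamase substrate, 2 h room-temperature loading.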

The target of assay [20] is Beta-2 adrenergic receptor (Homo sapiens) (UniProt P07550). The experiment in a line: Adrenergic beta2 receptor (ADRB2) small molecule antagonists, cell-based qHTS assay (AID 1963592). Further: series mostly up to about 92 µM; nearly all actives have a fitted effect of over 50% in size. In short, it runs like this:
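Assay format: CHO-ADRB2 cells, 18-20hr seeding at 37C/5% CO2, then compound plus 1nM isoproterenol agonist mix for 0.5hr RT. Homogeneous time-resolved fluorescence cAMP detection after 1hr, expressed as 665/615 nm ratio.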

Beta-2 adrenergic receptor (Homo sapiens), sequence (P07550 whole entry, looked up): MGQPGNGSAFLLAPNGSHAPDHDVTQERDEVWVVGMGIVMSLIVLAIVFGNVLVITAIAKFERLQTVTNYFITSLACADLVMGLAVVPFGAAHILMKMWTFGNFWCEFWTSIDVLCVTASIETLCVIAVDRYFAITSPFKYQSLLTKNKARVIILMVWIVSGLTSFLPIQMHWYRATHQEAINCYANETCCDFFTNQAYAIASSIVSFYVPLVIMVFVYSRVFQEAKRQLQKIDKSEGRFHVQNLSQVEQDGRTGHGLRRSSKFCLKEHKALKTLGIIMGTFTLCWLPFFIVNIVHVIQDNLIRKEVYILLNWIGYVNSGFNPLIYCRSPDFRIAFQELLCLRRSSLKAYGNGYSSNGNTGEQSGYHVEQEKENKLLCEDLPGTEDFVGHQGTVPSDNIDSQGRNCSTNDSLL
KiSS-1 receptor (Homo sapiens), sequence (Q969F8 whole entry, looked up): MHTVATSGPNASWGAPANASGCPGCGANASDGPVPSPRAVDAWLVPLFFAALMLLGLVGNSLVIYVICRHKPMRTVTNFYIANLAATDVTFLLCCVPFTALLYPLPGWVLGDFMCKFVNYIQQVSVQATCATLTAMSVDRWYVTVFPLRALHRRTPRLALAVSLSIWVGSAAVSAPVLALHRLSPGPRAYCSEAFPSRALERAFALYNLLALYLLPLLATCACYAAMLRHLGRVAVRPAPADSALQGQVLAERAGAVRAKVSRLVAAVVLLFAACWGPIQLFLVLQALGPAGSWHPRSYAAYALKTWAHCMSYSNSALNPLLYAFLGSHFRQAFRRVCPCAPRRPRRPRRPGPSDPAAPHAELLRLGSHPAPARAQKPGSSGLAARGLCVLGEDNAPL
D(2) dopamine receptor (Homo sapiens), sequence (P14416 whole entry, looked up): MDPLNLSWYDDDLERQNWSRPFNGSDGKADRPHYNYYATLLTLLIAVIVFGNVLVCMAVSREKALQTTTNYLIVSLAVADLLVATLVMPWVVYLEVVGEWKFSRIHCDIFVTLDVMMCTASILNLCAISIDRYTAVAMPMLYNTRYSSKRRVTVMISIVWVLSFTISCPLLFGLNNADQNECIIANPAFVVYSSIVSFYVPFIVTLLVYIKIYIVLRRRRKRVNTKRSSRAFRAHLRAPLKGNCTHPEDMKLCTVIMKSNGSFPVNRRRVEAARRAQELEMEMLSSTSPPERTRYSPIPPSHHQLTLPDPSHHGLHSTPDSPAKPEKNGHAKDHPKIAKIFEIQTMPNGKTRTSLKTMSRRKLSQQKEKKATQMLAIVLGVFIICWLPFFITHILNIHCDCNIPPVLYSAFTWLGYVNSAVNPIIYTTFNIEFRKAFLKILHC
Muscarinic acetylcholine receptor M1 (Homo sapiens), sequence (P11229 whole entry, looked up): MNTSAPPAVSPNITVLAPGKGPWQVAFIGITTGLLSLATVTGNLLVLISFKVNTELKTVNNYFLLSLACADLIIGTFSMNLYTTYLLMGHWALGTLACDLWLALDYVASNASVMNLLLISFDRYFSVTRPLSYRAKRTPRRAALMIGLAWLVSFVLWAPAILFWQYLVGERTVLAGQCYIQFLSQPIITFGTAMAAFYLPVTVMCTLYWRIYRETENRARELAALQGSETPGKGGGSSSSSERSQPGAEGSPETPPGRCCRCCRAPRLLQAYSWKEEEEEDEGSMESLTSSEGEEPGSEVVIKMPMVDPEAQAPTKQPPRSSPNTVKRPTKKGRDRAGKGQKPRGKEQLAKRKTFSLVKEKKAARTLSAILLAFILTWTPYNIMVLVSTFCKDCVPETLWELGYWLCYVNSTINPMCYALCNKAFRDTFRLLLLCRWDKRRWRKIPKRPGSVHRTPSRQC
5-hydroxytryptamine receptor 2A (Homo sapiens), sequence (P28223 whole entry, looked up): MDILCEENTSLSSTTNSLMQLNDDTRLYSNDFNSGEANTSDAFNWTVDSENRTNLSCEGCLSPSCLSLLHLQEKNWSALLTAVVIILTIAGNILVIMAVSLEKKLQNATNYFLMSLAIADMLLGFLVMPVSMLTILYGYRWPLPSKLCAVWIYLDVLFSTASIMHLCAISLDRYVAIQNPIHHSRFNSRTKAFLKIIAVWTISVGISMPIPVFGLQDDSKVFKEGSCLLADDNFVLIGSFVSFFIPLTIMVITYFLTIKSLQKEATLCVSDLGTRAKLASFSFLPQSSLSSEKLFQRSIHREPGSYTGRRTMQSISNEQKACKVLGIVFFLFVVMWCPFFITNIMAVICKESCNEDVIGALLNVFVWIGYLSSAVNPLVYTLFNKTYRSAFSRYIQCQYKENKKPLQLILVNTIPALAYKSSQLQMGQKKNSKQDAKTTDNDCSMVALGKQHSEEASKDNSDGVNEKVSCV

As to `CC(C(O)c1ccccc1)N(C)C/C=C/c1ccccc1` (stereo not given), the Potency result in assay [1], in assay [2], in [3], in assay [4], in [5] and in [6] was “inactive” each time. The Potency entry in assay [7], in assay [8], in [9], in [10], in assay [11] and in assay [12] was “inactive” in each case. Moreover, the Potency result in assay [13], in [14], in assay [15] and in [16] was “inactive” throughout.
`O=C(Cl)C(Cl)(Cl)Cl`: the Potency result in assay [1], in assay [2], in [3], in [4], in [5] and in [6] was “inactive” each time. Further, the Potency entry in assay [7], in assay [8], in assay [9], in assay [10], in [17] and in assay [11] was “inactive” each time. In addition, the Potency result in assay [18], in assay [12], in assay [19], in assay [13], in assay [15] and in assay [16] was “inactive” throughout.
`CCN(CC)C(=O)[C@@H]1C=C2c3cccc4[nH]cc(c34)C[C@H]2N(C)C1`: the Potency result in assay [1], in [2], in [3], in assay [4], in assay [5] and in [6] was “inactive” each time. For the same compound, the Potency result in assay [8], in assay [9], in assay [10], in assay [17] and in assay [18] was “inactive” each time.
In the case of `CC(=O)O[C@H]1CC[C@@]2(C)C(=CC[C@@H]3[C@@H]2CC[C@]2(C)C(=O)CC[C@@H]32)C1`, the Potency entry in assay [1], in assay [2], in assay [3], in assay [4], in [5] and in assay [6] was “inactive” in each case. Further, the Potency entry in [7], in assay [8], in [10], in assay [17], in assay [11] and in assay [18] was “inactive” throughout. Further, the Potency entry in assay [12], in assay [20], in [15] and in assay [16] was “inactive” each time.
As for `CC(=O)[O][Pb]([c]1ccccc1)([c]1ccccc1)[c]1ccccc1`, the Potency is 3.86 µM (active) in assay [1]; 0.864 µM (active) in assay [2]; 4.08 µM (active) in [7]; 8.14 µM (active) in assay [8]; 16.2 µM (active) in [9]; 49 µM (active) in assay [11]. In addition, in assay [16], the Potency is 4.33 µM (active). For the same compound, the Potency entry in assay [5], in assay [6] and in assay [17] was “inactive” throughout.
With `[Cl][Hg][c]1ccccc1`, the Potency is 2.73 µM (active) in assay [1]; 0.969 µM (active) in assay [2]; 4.58 µM (active) in [7]; 8.14 µM (active) in assay [8]; 2.89 µM (active) in assay [9]; 49 µM (active) in [11]. For the same compound, the Potency in [16] was 13.7 µM (active). For the same compound, the Potency entry in [3], in [4], in [5], in assay [6], in [17] and in assay [18] was “inactive” each time.
In the case of `CC1(c2ccc(Oc3ccccc3)cc2)OC(=O)N(Nc2ccccc2)C1=O` (stereo not given), the Potency in [1] is 27.5 µM (active); in [18], 5.33 µM (active); in [13], 61.5 µM (active). In addition, the Potency result in assay [2], in assay [3], in assay [4], in assay [5], in [6] and in assay [7] was “inactive” each time. Further, the Potency entry in assay [8], in assay [9], in assay [10], in [11], in assay [12] and in assay [19] was “inactive” in each case. The Potency entry in assay [14] and in assay [15] was “inactive” throughout.
For the compound `[CH3][Hg][Cl]`, the Potency in [1] is 6.09 µM (active); in assay [2], 2.43 µM (active); in assay [11], 38.8 µM (active). Also, the Potency result in assay [3], in [4], in [5], in assay [6], in assay [7] and in assay [8] was “inactive” in each case. The Potency entry in assay [9], in assay [18], in assay [12], in assay [13], in assay [14] and in [15] was “inactive” in each case. Moreover, the Potency entry in [16] is “inactive”.
Take `CCN(CC)CCc1c[nH]c2ccccc12`: the Potency result in assay [1], in assay [2], in [3], in assay [4], in [5] and in assay [6] was “inactive” in each case. Also, the Potency entry in [7], in assay [8], in assay [10], in assay [18], in assay [12] and in assay [19] was “inactive” in each case. The Potency entry in assay [20], in assay [14], in [15] and in assay [16] was “inactive” throughout. Moreover, the Potency in [17] was 0.0221 µM (active); in assay [11], 0.0091 µM (active).
